HIV RNase H inh-1: HIV-1 RT RNase H inhibitors, primary screen, biochemical, fluorescence | Gag-Pol polyprotein (Human immunodeficiency virus type 1 group M subtype B (isolate … | RT-RNase H RNA/DNA duplex cleavage | inhibition, % at 10 µM | hit rate 1.9% among 65,000 | AID 565, 2006; in the data active = inhibition above about 50%
HIV RNase H inh-2: HIV-1 RT RNase H inhibitors, retest, confirmation, biochemical; Recombinant RT RNase H, fluorescent RNA/DNA duplex cleavage; shares compounds with HIV RNase H inh-1; inhibition, % at 10 µM; hit rate 39% among 1,000; AID 651, 2007; in the data active = inhibition above about 48%
* = called active by the depositor; ? = inconclusive. This excerpt belongs to a sample that is enriched for hits.

SMILES | HIV RNase H inh-1 | others
COc1ccc(NC(=O)c2[nH]c(C)c(C(C)=O)c2C)cc1Cl | -2.0
O=C(O)CSc1nnc(Cn2nnc3ccccc32)n1CCc1ccccc1 | -17.6
Cc1nc2c(c(=O)n1Cc1ccccc1Cl)c1nc3ccccc3nc1n2Cc1ccco1 | 38.1
N#Cc1c(N)nc2c(c1-c1ccccc1)CCCC2 | -14.5
O=C(NCc1ccco1)c1nn(-c2ccccc2)c(=O)c2ccccc12 | -20.7
COC(=O)c1ccc(NC(=O)C23CCC(C)(C(=O)O2)C3(C)C)cc1 (stereo unspecified) | 0.7
CC(C)c1ccc2oc(=O)cc(CN3CCN(c4ccc(F)cc4)CC3)c2c1 | 42.3
C=CCn1c(SCC(=O)Nc2nnc(CC)s2)nnc1-c1ccco1 | 7.4
O=c1cc(CN2CCN(c3ccccc3)CC2)c2cc(O)c(-c3ccccc3)cc2o1 | 72.9* | HIV RNase H inh-2=68.9*
c1ccc2c(c1)ncn2Cc1nnc2sc(-c3ccc4c(c3)OCO4)nn12 | 69.2* | HIV RNase H inh-2=61.1*
Cc1ccsc1C1NC(=O)c2c(sc3c2CCCC3)N1 (stereo unspecified) | 58.5*
Cc1cc(C)nc(NC(=O)CN2C(=O)c3ccccc3C2=O)n1 | -0.7
CCOCCCNC(=O)CC1Oc2ccc(C)cc2NC1=O (stereo unspecified) | -6.4
N#Cc1c2c(nc(N)c1-c1ccccc1)CCCCC2 | 1.1
CC(=O)Oc1ccc(N2C(=O)C3C(C2=O)C2(C)C=CC3(C)O2)cc1 (stereo unspecified) | 55.7* | HIV RNase H inh-2=43.1
N#Cc1c(N)[nH]c(=S)c(C#N)c1-c1ccccc1 | 82.2* | HIV RNase H inh-2=-5.0
CCOCCn1c(=O)c2c(nc3n2CCN3c2ccc(CC)cc2)n(C)c1=O | -4.8
O=C(O)c1cccc(NC(=O)c2cccc(S(=O)(=O)N3CCCCC3)c2)c1 | -9.3
CCN(Cc1ccccc1)C(=O)Cn1cc2c(n1)CCCC2 | -12.6
COC(=O)c1cc(N2C(=O)C3C(C2=O)C2(C)C=CC3(C)O2)ccc1Cl (stereo unspecified) | 15.6
COc1ccc(N2CCN(C(c3ccccc3)c3nnnn3Cc3ccc(F)cc3)CC2)cc1 (stereo unspecified) | 16.3
Cn1c(SC/C=C/c2ccccc2)nnc1-c1ccco1 | -7.7
O=C(CCCCCNS(=O)(=O)c1ccc(Br)cc1)NCCN1CCOCC1 | -6.4
c1ccc2c(c1)OCC(c1nnc3sc(-c4ccc5c(c4)OCO5)nn13)O2 (stereo unspecified) | 84.9* | HIV RNase H inh-2=68.6*
COc1cc(NS(C)(=O)=O)c(OC)cc1NC(=O)c1cccc(F)c1 | 2.2
SMILES | HIV RNase H inh-1 | others
c1ccc(-c2ccccn2)nc1 | 0.2
O=C(c1ccc(Cl)cc1)c1ccccc1C(=O)N1CCOCC1 | 2.8
COc1cc(NC(=O)NCc2ccncc2)cc(OC)c1OC | -16.8
COC(=O)c1ccc(N2C(=O)CC(NCc3ccccc3)C2=O)cc1 (stereo unspecified) | -7.3
O=C(CSc1c2c(nc3ccc(Cl)cc13)CCCC2)N1CCN(C(=O)c2ccco2)CC1 | -14.5
OCCn1c(CSc2nnc(-c3ccco3)n2-c2ccccc2)nc2ccc(Cl)cc21 | 79.6* | HIV RNase H inh-2=1.1
CCOc1ccccc1N1C(=O)CC(Sc2ncccc2C(=O)O)C1=O (stereo unspecified) | 17.7
CC12CC(NC(=O)N1c1cccc(C(=O)N3CCN(c4ccccn4)CC3)c1)c1ccccc1O2 (stereo unspecified) | -9.2
CCC(C)n1c(-c2cccs2)nc2nc3ccccc3nc21 (stereo unspecified) | -37.8
COc1cccc(NC(=O)CSc2nnc(-c3cccc(OC(C)C)c3)n2N)c1 | 7.6
O=S(=O)(c1ccc2ccccc2c1)N1CCCCC1 | -91.8
COC(=O)c1c(N2C(=O)CCC2=O)sc2c1CCCC2 | -7.7
Fc1ccc(N2CCN(C(c3cccs3)c3nnnn3C3CCCC3)CC2)cc1 (stereo unspecified) | 1.8
COc1ccc(CCN2C(=O)CC(C(N)=O)SC2=Nc2ccccc2)cc1OC (stereo unspecified) | -5.8
O=C(c1cccs1)N1CCN(C/C=C/c2ccccc2)CC1 | -2.4
C/C(N)=C(/C#N)C(=O)CSc1nnc(Nc2cccc(C)c2C)s1 | -0.4
COCCn1c(-c2ccc(-c3ccccc3Cl)o2)nc2c1c(=O)[nH]c(=O)n2CC(C)C | 73.0* | HIV RNase H inh-2=72.6*
Cc1ccccc1OCc1nc(-c2ccc(NC(=O)c3ccc4c(c3)OCO4)cc2)no1 | 74.6* | HIV RNase H inh-2=86.6*
CCCCOC(=O)CSc1nc(N)c(C#N)c(-c2ccc(OCC)cc2)c1C#N | -10.0
CC(C)N1C(=O)CCC1C(=O)NCc1ccccc1Cl (stereo unspecified) | -7.6
CC(C)OC(=O)C1C2C=CC3(CN(Cc4cccs4)C(=O)C13)O2 (stereo unspecified) | 2.5
Cc1cc(NC(=O)CCCC(=O)NCc2cccs2)no1 | -7.5
COc1ccc(OC)c(NC(=O)CSc2nnc(N)s2)c1 | 1.0
CN(C)c1ccc(N=Cc2c(O)n(CCC3=CCCCC3)c(=O)[nH]c2=O)cc1 | 58.5* | HIV RNase H inh-2=51.2*
Oc1ccc(N2CCN(C(c3ccncc3)c3nnnn3C3CCCC3)CC2)cc1 (stereo unspecified) | 78.9* | HIV RNase H inh-2=?
O=C(NC1CCCC1)C(c1cccs1)N(CC1CCCO1)C(=O)Cc1cccs1 (stereo unspecified) | 0.8
COc1ccc(S(=O)(=O)c2ccc(OC)c(OC)c2)cc1OC | -1.0

From PubChem BioAssay
